# Screen size: about 360,000 compounds; about 11,000 (3.1%) were called active. Inconclusive results (about 4%) are left out. This excerpt belongs to a sample that is enriched for actives. Values without a mark were called inactive. The call rests on the fitted dose curve; in most records, active means well fitted inhibition curve with a large enough effect; inconclusive means small, poorly fitted or top-dose-only effect; inactive means no such curve, though single readings can be large or run the other way.
# Target: Schistosoma mansoni thioredoxin glutathione reductase (TGR) (UniProt Q962Y6)
# Assay: qHTS Assay for the Inhibitors of Schistosoma Mansoni Peroxiredoxins; further: nearly all actives have a fitted effect of over 60% in size
# Settings: purified TGR, DTNB reduction, TNB absorbance 405 nm; series mostly up to 114 µM; activity change, negative = inhibition: at the top concentration
# Summary of the method: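 Kinetic colorimetric format: TGR-catalysed, NADPH-driven DTNB reduction monitored via TNB absorbance. Enzyme dispensed at 20 nM; compound exposure 15 min at room temperature before reaction start.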
# On the % scale 0 is the no-effect control and ±100 the full control effect; potency means the concentration at half of the fitted maximal effect.
SMILES,"activity change, negative = inhibition",Potency
Cc1cc(C)cc(-n2c(SCC(=O)NCC3CCCO3)nc3c([nH]c4ccccc43)c2=O)c1 (centres undefined),4.33%,
COc1ccc(CCNC(=O)c2ccc3c(c2)sc2nc(-c4ccc(C)cc4)cn23)cc1OC,-1.96%,
CCCCCn1c(CCCNC(=O)c2ccccc2OC)nc2ccccc21,-3.99%,
COc1ccc(-c2nc(SCC(=O)N3CCCC3)n[nH]2)cc1,8.14%,
CC1(C)CCSC(/C=C/c2ccccc2)=N1,,17.8 µM (active)
Cc1onc(-c2ccc(F)cc2F)c1C(=O)Nc1cccc(C(F)(F)F)c1,0.861%,
Cc1ccc(C)c(Nc2nnc(-c3ccc(C)c(S(=O)(=O)N4CCCCC4)c3)c3ccccc23)c1,4.43%,
O=C(CSc1nc(Nc2ccc(F)c(F)c2)c2ccccc2n1)c1ccc(Cl)cc1,-0.95%,
Cc1cccc(Nc2cc(C)nc(-n3nc(C)cc3C)n2)c1,2.04%,
CCOc1ccc(NC(=O)CN(Cc2ccccc2)S(=O)(=O)c2ccc(Cl)cc2)cc1,-0.203%,
Cc1ccccc1CNC(=O)CCCn1nc(C)c2sc3ccccc3c2c1=O,22%,
Cc1ccccc1CNC(=O)C(=O)NCC(c1cccs1)S(=O)(=O)c1cccs1 (centres undefined),,25.1 µM (active)
Oc1ccccc1-c1nc(/C=C/c2ccc(F)cc2)no1,0.232%,
CC(=O)N1c2ccc(S(=O)(=O)N3CCCCCC3)cc2CC1C(=O)NCc1ccccc1C (centres undefined),1.56%,
Cn1nc(-c2ccccc2)c2cc([N+](=O)[O-])ccc21,-16.5%,
Cc1cccc(N2CCN(C(=O)c3cc4c(=O)oc5ccccc5c4s3)CC2C)c1 (centres undefined),4.3%,
COc1cccc(N2C(=O)CN(Cc3ccccc3)C2=S)c1,-29.4%,
CCn1cc(C(=O)NCc2ccc(C)cc2)c(=O)c2cc(S(=O)(=O)N3CCc4ccccc4C3)ccc21,12.2%,
CCNC(=S)N1CCN(CCN=CC2=C(O)CC(C)(C)CC2=O)CC1,-20.2%,
Cc1nnc(SCC(N)=O)n1CC1CCCO1 (centres undefined),2.09%,

SMILES,"activity change, negative = inhibition",Potency
Fc1ccc(-c2ccc(-c3nn4c(-c5ccco5)nnc4s3)o2)cc1,,50.1 µM (active)
COc1ccc(OC)c(NC(=O)C2CCCN(S(=O)(=O)c3ccc4c(c3)CCCC(=O)N4)C2)c1 (centres undefined),7.2%,
O=C(CC(n1cncn1)C(Cl)(Cl)Cl)c1ccc([N+](=O)[O-])cc1 (centres undefined),,0.282 µM (active)
O=C(NC1CCCCC1)c1ccc(Cn2c(SCc3ccccc3)nc3cccnc32)cc1,3.32%,
CCOc1ccccc1NC(=O)Cn1c2ncccc2c(=O)n1-c1ccc(C)c(C)c1,11.2%,
CCOC(=O)C1(Cc2ccccc2C)CCCN(S(C)(=O)=O)C1 (centres undefined),4.13%,
Cn1c(=O)n(Cc2c(F)cccc2Cl)c(=O)c2c1nc1n2CCN1c1ccc(F)cc1,12.7%,
C=CCn1c(SCC(=O)Nc2ccc(NC(C)=O)cc2)nc2sc(C)c(C)c2c1=O,-18%,
CC(NC(=O)c1cc2c(=O)n3ccccc3nc2n(C(C)C)c1=N)c1ccccc1 (centres undefined),-1.78%,
Cc1cc(N2CCOCC2)nc2ccc(NC(=S)N3CCN(Cc4ccccc4)CC3)cc12,0.208%,
O=C(Nc1ncc2c(n1)CC(c1ccco1)CC2=O)c1ccc(Cl)cc1 (centres undefined),,44.7 µM (active)
CCN1CCN(c2ncc3c(n2)CC(c2ccccc2O)CC3=O)CC1 (centres undefined),3.56%,
CNc1ccc(-c2nc(-c3ccccc3C)no2)cc1[N+](=O)[O-],-3.25%,
CCOC(=O)c1c(NC(=O)/C=C/c2ccc(OC)cc2)sc2c1CCC(C)C2 (centres undefined),2.9%,
CCOC(=O)c1c(C(C#N)C#N)cc(C)nc1C,2.77%,
CC(=O)N1CCN(CCN=CC2=C(O)CC(C)(C)CC2=O)CC1,,28.2 µM (active)
Cc1[nH]c(=O)c(C(=O)/C=C/c2ccccc2)c2c1CCCC2,,35.5 µM (active)
CCN(CC)c1cc(NC2CCCCC2)c2c3c(onc13)-c1ccccc1C2=O,-3.71%,
CCC(Sc1nnc(-c2ccc(OC)cc2)c(-c2ccc(OC)cc2)n1)C(=O)NC1CCCCC1 (centres undefined),-0.319%,
O=C(COc1ccccc1Cl)N1N=C(c2cccs2)CC1c1ccco1 (centres undefined),,35.5 µM (active)

SMILES,"activity change, negative = inhibition",Potency
CCOc1ccc(C2C(C(=O)Nc3ccc(Cl)cc3)=C(C)Nc3nc(C(F)(F)F)nn32)cc1 (centres undefined),-2.26%,
COc1ccc2oc(-c3cccc(NC(=O)CSc4ccc(Cl)cc4)c3)nc2c1,3.2%,
CCOC(=O)C(=O)C1C(=O)Nc2ccccc21 (centres undefined),,28.2 µM (active)
CCc1nc2cccnc2n1-c1ccc(CC(=O)Nc2c(C)cccc2C)cc1,-0.678%,
O=C(CCCn1c(=O)c2cccn2c2cccnc21)NCc1ccc(F)cc1,5.29%,
Cc1ccccc1CSc1nc2c([nH]c3ccccc32)c(=O)n1C,7.19%,
O=C(O)CCC(=O)N(Cc1ccccc1)Cc1ccccc1,-7.7%,
CCN(CC)c1ccc(C2C(C(N)=O)=C(C)Nc3nc(SCc4ccccc4)nn32)cc1 (centres undefined),2.58%,
Cc1ccc(Cn2c(C)c3cnn(CC(=O)NCc4ccccc4)c(=O)c3c2C)cc1,-8.1%,
O=C(NCc1ccco1)c1cnn2c(C(F)(F)F)cc(-c3ccco3)nc12,,50.1 µM (active)
COc1cc(C(c2c(NC(=O)c3ccco3)sc(C)c2C)N2CCOCC2)cc(OC)c1OC (centres undefined),-35.7%,
O=C(CC(c1cccs1)N1Cc2ccccc2C1=O)Nc1ccc(F)c(F)c1 (centres undefined),11.1%,
CCN(Cc1ccccc1)S(=O)(=O)c1ccc2c(c1)CCCN2C(C)=O,-1.01%,
CCCCOc1ccc(C(=O)N2CC(=O)Nc3ccc(Br)cc3C2c2ccc(F)cc2)cc1 (centres undefined),3.05%,
CCCN(C(=O)Cn1cc(S(=O)(=O)N2CCN(c3ccccc3F)CC2)c2ccccc2c1=O)c1cccc(C)c1,-0.645%,
Cc1nc2ccccc2c(-c2ccccc2)c1C(=O)c1ccccc1,-13.7%,
CC1CSc2nnc(CCc3ccccc3)n21 (centres undefined),-29.9%,
Cc1nnc(NC(=O)CSc2nc3c([nH]c4ccccc43)c(=O)n2-c2cccc(Cl)c2)s1,-0.89%,
Cc1cccc(NC(=O)Cn2c(=O)n(CCC(C)C)c(=O)c3cccnc32)c1,-5.21%,

# — PubChem BioAssay AID485364 (National Center for Advancing Translational Sciences (NCATS), 2010)
